Assay results published in ChEMBL document CHEMBL3988442, “University of Dundee, Small-Polar-MMV Screening Library” (2021).

Tests used:
[1] = target: T1, Aspartate--tRNA(Asp/Asn) ligase (Mycobacterium tuberculosis (strain ATCC 25618 / H37Rv)) (UniProt P9WFW3); assay: Assay for Asp RNA synthetase-1 from Mycobacterium tuberculosis; format: functional; design: scale not given: direction of the effect not stated beside the values; details: 30 µM; note: in the data most compounds retested in dose-response had high values
T1 sequence (whole entry): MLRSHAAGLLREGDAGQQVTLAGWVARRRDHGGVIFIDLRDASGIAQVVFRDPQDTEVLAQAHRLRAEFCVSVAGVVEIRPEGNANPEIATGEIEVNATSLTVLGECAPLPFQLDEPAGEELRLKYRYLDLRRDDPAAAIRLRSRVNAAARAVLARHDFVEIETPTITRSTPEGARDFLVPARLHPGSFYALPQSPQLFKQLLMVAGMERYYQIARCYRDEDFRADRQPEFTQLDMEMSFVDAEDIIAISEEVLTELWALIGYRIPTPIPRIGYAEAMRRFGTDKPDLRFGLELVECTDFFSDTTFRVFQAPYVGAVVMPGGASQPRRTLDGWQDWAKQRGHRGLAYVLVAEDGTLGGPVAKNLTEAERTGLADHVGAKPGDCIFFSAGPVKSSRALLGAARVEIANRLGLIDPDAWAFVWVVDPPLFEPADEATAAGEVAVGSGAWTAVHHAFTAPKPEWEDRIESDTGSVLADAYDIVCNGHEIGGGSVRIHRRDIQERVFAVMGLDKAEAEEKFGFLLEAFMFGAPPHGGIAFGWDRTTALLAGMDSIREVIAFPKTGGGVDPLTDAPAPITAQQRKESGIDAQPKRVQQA

[2] = target: Shiga toxin 2 (Escherichia coli O157:H7) (UniProt P09385+P09386); assay: E. coli 0.157:H7 Shiga Toxin SOP - stx2 screening assay; format: functional; design: scale not given: direction of the effect not stated beside the values; details: 30 µM

Row | Structure (SMILES) | Percent Effect [1] | Percent Effect [2]
1 | COCCC(=O)N1CCC2(COCc3c(C)nc(NCC4CC4)nc32)C1 (configuration not stated) | 1.96% | 0.582%
2 | CC[C@@H](CO)NC(=O)c1coc(COc2ccc(OC)cc2)n1 | 6.33% | -5.46%
3 | CCc1noc(C(C)N2CCN(Cc3noc(C)n3)CC2)n1 (configuration not stated) | -5.46% | -10.9%
4 | CN1CCN(Cc2nc3ccccc3[nH]2)[C@H]2CS(=O)(=O)C[C@H]21 | 8.03% | -6.1%
5 | CCn1cc(CN2CC3CCCN3C[C@H]2C)c(C)n1 (some centres not stated) | 1.26% | -7.87%
6 | COc1cccc(COCC(=O)N2CCN(CC(C)(C)O)CC2)c1 | -1.7% | 9.82%
7 | Cn1ccnc1CN1CCCN(C(=O)c2ccc(Cl)o2)CC1 | -4.19% | 17.7%
8 | CN1CCN(C(=O)CC2CCN(CCc3ccccn3)CC2)CC1 | -2.94% | 8.24%
9 | COc1ccc(OC)c(C2CCN(Cc3nc(C)n4ccccc34)C2)c1 (configuration not stated) | -1.14% | 10.1%
10 | c1cnc(N2C[C@H]3CCN(c4cccnc4)C[C@H]3C2)nc1 | -2.01% | -9.94%
11 | CN(C)S(=O)(=O)c1ccc(CN2CCCC2c2ccccc2)o1 (configuration not stated) | 4.24% | -1.81%
12 | CN(C)Cc1ccnc(C2CCCN2Cc2ccncc2)n1 (configuration not stated) | -3.02% | -14.5%
13 | Cc1nc(C2CCCN2Cc2nnc(C3CC3)o2)no1 (configuration not stated) | 1.34% | 20%
14 | CC(NC(=O)NCc1ccc(Cl)cc1)c1ccccn1 (configuration not stated) | 0.364% | -27.4%
15 | CS(=O)(=O)NC1CCCN(C(=O)NCc2cc[nH]n2)C1 (configuration not stated) | -0.0288% | 2.05%
16 | O=C(Cn1cc(I)cn1)Nc1cccnc1 | 1.95% | -36.6%
17 | Cc1nc(C)c(CC(=O)N2C[C@H]3CC[C@@H]2CN(C(=O)N(C)C)C3)c(=O)[nH]1 | 0.0987% | -13.6%
18 | Cc1noc(C(C)C)c1C(=O)NCc1cc(F)cc(F)c1 | -4.07% | 14.2%
19 | Cc1ccccc1C(=O)N1CCC(n2nnc3cc(F)ccc32)CC1 | -5.01% | -1.06%
20 | O=C(CN1CCCC1Cn1cncn1)NCCc1c(F)cccc1F (configuration not stated) | 1.46% | -12.5%
21 | Cc1nc(CCNC(=O)NCc2ccc(N(C)C)nc2)cs1 | -1.75% | 6.63%
22 | CC1c2ncc(Cn3cncn3)n2CCN1C1CCOCC1 (configuration not stated) | 2.5% | -1.95%
23 | CN(C)C(=O)CN1CCCC2(CCN(c3ccsc3)C2=O)C1 (configuration not stated) | 2.4% | -21.7%

Row | Structure (SMILES) | Percent Effect [1] | Percent Effect [2]
24 | CS(=O)(=O)c1snnc1C1CCN(Cc2ccncc2)CC1 | -6.42% | 0.0805%
25 | Cc1nc(CN2CCCC(NCCOc3ccccc3)C2)no1 (configuration not stated) | -8.02% | -0.215%
26 | Cc1cc(C)n(C2CCCN(C(=O)C3=NN(C)C(=O)CC3)C2)n1 (configuration not stated) | 0.706% | 17.2%
27 | CNC(=O)C(NC(=O)c1nccn2ccnc12)c1ccc(F)c(F)c1 (configuration not stated) | 0.0141% | 14.2%
28 | Cc1ccsc1C(=O)N1C[C@@H]2CN(Cc3ccoc3)CCO[C@@H]2C1 | -1.39% | -11.7%
29 | CC(=O)c1cccc(OCCCC(=O)N(C)Cc2cccc(O)c2)c1 | -2.31% | -20.2%
30 | CN(Cc1ccc(N2CCCCC2)cc1)Cc1noc(C(C)(C)C)n1 | 1.93% | -7.66%
31 | CCc1ccc(O)c(C(=O)NC2CCN(S(=O)(=O)CC)CC2)c1 | -3.5% | -13.2%
32 | COCCN1C(=O)[C@]2(CC[C@@H]3CN(C(=O)NCC(C)C)C[C@@H]32)N=C1C | -3.99% | -11.7%
33 | Clc1cc(CN2CCCC2Cn2cncn2)c2ncccc2c1 (configuration not stated) | -0.0583% | 6.1%
34 | CC(Cn1ccnc1)NC(=O)N1CCN(Cc2cccnc2)CC1 (configuration not stated) | 0.189% | 6.15%
35 | Cc1cnc(N2CCC3(CCCN(c4ccc(C)nn4)C3)C2)nc1 (configuration not stated) | -0.547% | -25.4%
36 | CN(C)c1ccc(NC(=O)NCc2ccccn2)cn1 | 3.94% | -60.4%
37 | Cc1nc(CN2CCN(C(=O)c3ccn(C)c(=O)c3)CC2)cs1 | 4.03% | -43.8%
38 | Cc1cc(C)cc(-c2ccc(CC3(C(=O)O)CCOCC3)cc2)c1 | 4.9% | -4.63%
39 | CCN(Cc1ccco1)C(=O)c1cc(OC)c2c(c1)OCCO2 | 3.71% | -2.41%
40 | O=C(NCc1ccco1)C1CCCN1Cc1nc(-c2ccco2)no1 (configuration not stated) | 3.58% | 23.3%
41 | O=C(Cn1cnc(NC(=O)CC2CCCC2)n1)NCc1ccccc1 | -1.37% | 12.3%
42 | CCc1nc(C2CCCN2Cc2nc(C3CC3)no2)no1 (configuration not stated) | -4.58% | -6.89%
43 | Cn1ccnc1CN1CC[C@@H](NS(C)(=O)=O)[C@@H]1Cc1cccnc1 | -0.168% | -4.31%
44 | CN(C)[C@@H]1CN(Cc2ccoc2)C[C@@H]2CCCO[C@@H]21 | -2.7% | 2.87%
45 | c1cnn(CCNCc2csc(-c3ccsc3)n2)c1 | -3.52% | -113%
46 | Cc1nc(C2CCCN(C(=O)c3cccc(S(C)(=O)=O)c3)C2)no1 (configuration not stated) | -2.72% | -6.27%
